Assay in all cases: NCI-60 one-dose screen, 48 h (100 = growth as untreated, 0 = no growth, -100 = all killed)
The test system of experiment [1] is HCT-15 colon. The note with it: 10 µM unless noted.
Experiment [2] relates to HT29 colon. The note with it: 10 µM unless noted.
The test system of experiment [3] is SNB-75 CNS. The note with it: 10 µM unless noted.
Experiment [4] deals with SNB-19 CNS. The note with it: 10 µM unless noted.
Experiment [5] relates to U251 CNS. The note with it: 10 µM unless noted.
For experiment [6], the system named is SK-MEL-5 melanoma. The note with it: 10 µM unless noted.
Experiment [7] concerns LOX IMVI melanoma. The note with it: 10 µM.
Experiment [8] deals with SK-MEL-28 melanoma. The note with it: 10 µM unless noted.
The test system of experiment [9] is PC-3 prostate. The note with it: 10 µM unless noted.
Experiment [10] deals with UACC-62 melanoma. The note with it: 10 µM unless noted.

This is part of a sample that, as a whole, favours compounds with a hit. Of some 83,000 tested, about 20% had one in any assay.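 Step 1: grow cells in 96-well plates. Step 2: add test compound at a single concentration. Step 3: incubate 48 h. Step 4: record percent growth.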 A number with no mark means an inactive call. Activity calls are given as the source filed them. Rule for the calls: active = growth percent below 10; inactive = the rest.

As for `COc1cccc(C(=O)O)c1OC`, the growth in [1] is 101%; in experiment [2], 96.8%; in experiment [3] it was 90.8%; in experiment [4], 106%; in [5] it was 98.2%; in experiment [6], 104%. Also, the growth in experiment [7] is 99%; in experiment [8], 102%.

Take `Clc1cccc(Cl)c1CSc1nc2ccccc2n2cccc12`: the growth was 68.2% in experiment [1]; 79.6% in [2]; 86.5% in experiment [3]; 95.3% in [5]; 96.5% in experiment [9]; 103% in experiment [6]. The growth is 96.3% in experiment [10], 96.4% in experiment [7] and 103% in experiment [8].

In the case of `S=C=Nc1ccc2ccccc2c1`, the growth in experiment [1] was 96.6%; in experiment [2], 105%; in experiment [3], 94.5%; in [4] it was 101%; in [5], 97.8%; in [10], 102%. Also, the growth in experiment [7] was 94.2%; in experiment [8], 111%.

`C=CC1=NC(C)(C)CC(C)O1` (stereo unspecified): the growth in [1] is 98.9%; in experiment [2], 106%; in experiment [3] it was 72%; in experiment [4], 99.5%; in experiment [9], 102%; in experiment [10], 100%. Moreover, the results for the growth in experiment [7] and in [8] were 98.4% and 96.6%, respectively.

`NC(=S)N/N=C/c1ccc(OC(=O)COc2ccccc2)cn1`: the growth in experiment [1] was 76.8%; in experiment [2], 84.1%; in experiment [3], 59.3%; in experiment [4], 74.9%; in experiment [5] it was 42.3%; in experiment [6], 38.4%. Moreover, the growth is 13.9% in experiment [10] and 83% in experiment [8].

In the case of `N#C/C(=C\c1ccc(C#N)cc1)C(=O)c1ccccc1`, the growth in experiment [1] is 95.7%; in [2], 104%; in [3] it was 77.8%; in [4], 93.4%; in [5], 94.3%; in experiment [10], 92.8%. Besides, the growth was 98.8% in experiment [7] and 121% in experiment [8].

In the case of `NC(CCl)=NCC12CC3CC(CC(C3)C1)C2`, the growth is 9.53% (active) in experiment [1]; -13.6% (active) in [2]; 13.2% in experiment [3]; 6.8% (active) in experiment [5]; 7.42% (active) in experiment [9]; 5.92% (active) in experiment [6]. Besides, the values for the growth in experiment [10], in experiment [7] and in [8] were 32.7%, -33.6% (active) and 55.3%, respectively.

In the case of `CCOC(=O)c1ccc(C(C)(C)C)cc1`, the growth in experiment [1] was 111%; in experiment [2] it was 109%; in [3], 102%; in [4], 112%; in [5], 97.5%; in [10] it was 106%. In addition, the growth in experiment [7] is 99.8%; in experiment [8], 109%.

Consider `Cc1onc(-c2ccccc2Cl)c1C(=O)Cl`, for which the growth was 98.2% in [1]; 106% in experiment [2]; 78.1% in experiment [3]; 96.8% in experiment [5]; 90.7% in experiment [9]; 106% in experiment [6]. The growth is 99% in experiment [10], 95.1% in experiment [7] and 92.6% in experiment [8].

In the case of `O=S(=O)(c1ccc(NC(=S)NCc2cccnc2)cc1)N1CCCCC1`, the growth was 57.2% in experiment [1]; 55.2% in [2]; 78.4% in [3]; 60.6% in [4]; 25.3% in experiment [9]; 74.2% in experiment [6]. The growth in [10] was 93.7%; in experiment [7] it was 56.5%; in experiment [8], 92.6%.

On to `Cc1ccc(NC(=O)c2ccccc2Cl)cc1`, for which the growth was 95.3% in experiment [1]; 107% in experiment [2]; 95.3% in experiment [3]; 99% in [4]; 118% in experiment [5]; 107% in experiment [6]. Further, the growth in experiment [10] is 98.6%; in experiment [7] it was 101%; in experiment [8], 108%.

Turning to `COc1cc(CC#N)c([N+](=O)[O-])cc1OC`, the growth is 116% in experiment [1]; 108% in experiment [2]; 107% in experiment [3]; 109% in experiment [4]; 95.8% in [5]; 99.8% in experiment [10]. In addition, the growth in experiment [7] is 102%; in [8], 107%.

Take `COc1ccc2c(Cl)cc(NC(=O)Nc3c(C)cccc3C)nc2c1`: the growth in [1] is 95.7%; in [2] it was 88%; in [3], -24.7% (active); in [4], 79.3%; in experiment [5], 76.1%; in experiment [6] it was 63.6%. Moreover, the results for the growth in [7] and in experiment [8] were 60.7% and 97%, respectively.

For `Clc1cccc(Cl)c1C1CSc2ccccc2N=C1c1ccccc1` (stereo unspecified), the growth in experiment [1] was 54.7%; in [2], 26.8%; in experiment [3], 64.9%; in experiment [4], 97.4%; in experiment [9], 55%; in experiment [6] it was 86.8%. Moreover, the growth in [10] was 68.9%; in experiment [7] it was -4.86% (active); in [8], 90.4%.

In the case of `CCC1CCC(C)NC1` (stereo unspecified), the growth is 91.5% in experiment [1]; 104% in [2]; 88.6% in experiment [3]; 100% in [4]; 95.7% in experiment [5]; 98.9% in experiment [6]. In addition, the growth is 99.3% in [10], 95.9% in [7] and 102% in experiment [8].

Consider `O=C(O)Cc1cccc2ccccc12`, for which the growth in [1] is 102%; in experiment [2] it was 105%; in experiment [3], 82.2%; in experiment [4] it was 116%; in [5], 95.1%; in [6], 118%. Besides, the values for the growth in experiment [10], in experiment [7] and in experiment [8] were 110%, 97% and 121%, respectively.
